# Inconclusive results are not listed. Where a call stands in place of a potency, no number is given. A number with no mark means an inactive call. Active and inactive are the calls of the source. Calls follow the shape of the dose curve; as a rule, active = well fitted curve in the direction sought with a large enough effect; inconclusive = small, poorly fitted or top-dose-only effect, or another doubt; inactive = no such curve, though single readings can be large; an effect the other way counts as inactive or inconclusive.
# Key:
# [1] = target: Rap guanine nucleotide exchange factor 3 (Homo sapiens) (UniProt O95398); assay: Confirmatory qHTS for agonist of cAMP-regulated guanine nucleotide exchange factor 3 (EPAC1) (AID 1645881);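 also: EPAC1 catalysed release of BODIPY-GDP from Rap1B seen as fluorescence loss; nearly all actives have a fitted effect of over 75% in size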
# Chain of Rap guanine nucleotide exchange factor 3 (Homo sapiens) (O95398 whole entry, looked up): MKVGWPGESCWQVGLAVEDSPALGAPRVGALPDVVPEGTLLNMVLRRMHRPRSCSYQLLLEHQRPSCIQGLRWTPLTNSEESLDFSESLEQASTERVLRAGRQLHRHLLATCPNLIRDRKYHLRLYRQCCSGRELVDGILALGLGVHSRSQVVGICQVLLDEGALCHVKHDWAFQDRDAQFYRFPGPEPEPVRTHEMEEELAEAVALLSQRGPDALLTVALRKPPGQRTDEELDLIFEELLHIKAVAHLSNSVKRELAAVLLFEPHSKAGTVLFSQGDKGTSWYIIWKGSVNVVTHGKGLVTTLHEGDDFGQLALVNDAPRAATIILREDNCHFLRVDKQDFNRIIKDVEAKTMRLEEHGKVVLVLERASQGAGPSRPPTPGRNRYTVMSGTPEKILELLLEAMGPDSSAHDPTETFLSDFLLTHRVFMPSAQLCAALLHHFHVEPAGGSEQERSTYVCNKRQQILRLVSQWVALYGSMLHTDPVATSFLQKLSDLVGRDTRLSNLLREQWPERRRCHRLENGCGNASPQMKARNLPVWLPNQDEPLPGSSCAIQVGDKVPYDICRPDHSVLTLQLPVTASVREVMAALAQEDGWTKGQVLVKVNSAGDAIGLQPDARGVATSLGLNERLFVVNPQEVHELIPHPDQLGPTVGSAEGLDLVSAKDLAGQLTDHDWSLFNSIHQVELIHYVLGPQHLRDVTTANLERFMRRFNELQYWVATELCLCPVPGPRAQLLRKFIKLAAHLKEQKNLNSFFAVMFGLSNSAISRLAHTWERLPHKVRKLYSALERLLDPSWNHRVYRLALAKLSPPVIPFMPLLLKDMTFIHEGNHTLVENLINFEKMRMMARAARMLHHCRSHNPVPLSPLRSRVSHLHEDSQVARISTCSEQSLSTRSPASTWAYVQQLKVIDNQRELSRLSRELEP
# [2] = target: Rap guanine nucleotide exchange factor 3 (Homo sapiens) (UniProt O95398); assay: Counterscreen qHTS for antagonist of cAMP-regulated guanine nucleotide exchange factor 3 (EPAC1) (AID 1645888);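 also: fluorescence loss as bound BODIPY-GDP is released from Rap1B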
# Procedure, shortened: (§1)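 Rap1B–BODIPY-GDP (250 nM) with 50 uM GDP; compounds pin-transferred to 9.74 nM–152 uM final (activator) or from 7.32 nM upwards (inhibitor). Fluorescence Ex/Em 480/540 nm read at 5 and 30 min, then after adding cAMP or buffer, at room temperature.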
# [3] = target: Rap guanine nucleotide exchange factor 3 (Homo sapiens) (UniProt O95398); assay: Counterscreen qHTS for agonist of cAMP-regulated guanine nucleotide exchange factor 3 (EPAC1) (AID 1645889); also: nearly all actives have a fitted effect of over 40% in size
# Procedure, shortened: as §1
# [4] = target: Rap guanine nucleotide exchange factor 4 (Homo sapiens) (UniProt Q8WZA2); assay: Confirmatory qHTS for agonist of cAMP-regulated guanine nucleotide exchange factor 4 (EPAC2) (AID 1645884);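 also: nucleotide exchange releases bodipy-GDP from Rap1 and this lowers its fluorescence; nearly all actives have a fitted effect of over 65% in size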; also: potency is read from the fitted curve at half-maximal effect
# Chain of Rap guanine nucleotide exchange factor 4 (Homo sapiens) (Q8WZA2 whole entry, looked up): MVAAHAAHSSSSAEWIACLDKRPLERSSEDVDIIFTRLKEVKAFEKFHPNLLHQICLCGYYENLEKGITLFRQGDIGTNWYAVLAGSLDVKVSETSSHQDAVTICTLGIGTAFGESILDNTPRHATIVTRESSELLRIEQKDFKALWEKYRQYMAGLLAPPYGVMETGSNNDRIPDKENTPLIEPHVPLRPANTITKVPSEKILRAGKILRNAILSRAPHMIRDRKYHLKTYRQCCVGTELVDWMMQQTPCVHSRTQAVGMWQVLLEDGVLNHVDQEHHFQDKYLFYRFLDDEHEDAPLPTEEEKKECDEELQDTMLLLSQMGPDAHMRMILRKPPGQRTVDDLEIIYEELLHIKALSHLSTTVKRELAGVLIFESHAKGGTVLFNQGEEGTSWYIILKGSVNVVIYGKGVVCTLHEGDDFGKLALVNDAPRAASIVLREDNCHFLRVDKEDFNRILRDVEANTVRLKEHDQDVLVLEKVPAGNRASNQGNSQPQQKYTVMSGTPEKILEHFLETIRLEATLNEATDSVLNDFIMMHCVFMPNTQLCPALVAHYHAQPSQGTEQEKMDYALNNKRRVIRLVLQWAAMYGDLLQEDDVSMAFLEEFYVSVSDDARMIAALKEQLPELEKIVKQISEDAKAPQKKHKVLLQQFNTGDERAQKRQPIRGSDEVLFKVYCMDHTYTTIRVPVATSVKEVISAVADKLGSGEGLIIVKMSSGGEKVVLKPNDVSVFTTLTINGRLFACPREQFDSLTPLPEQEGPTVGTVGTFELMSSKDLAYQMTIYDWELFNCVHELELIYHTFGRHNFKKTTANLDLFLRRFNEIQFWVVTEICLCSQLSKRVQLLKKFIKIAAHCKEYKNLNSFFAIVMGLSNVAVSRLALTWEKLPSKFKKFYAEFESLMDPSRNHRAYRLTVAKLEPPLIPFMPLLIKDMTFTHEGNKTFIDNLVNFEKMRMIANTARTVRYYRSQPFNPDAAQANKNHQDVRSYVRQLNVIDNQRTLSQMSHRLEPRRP
# [5] = target: Rap guanine nucleotide exchange factor 4 (Homo sapiens) (UniProt Q8WZA2); assay: Confirmatory qHTS for antagonist of cAMP-regulated guanine nucleotide exchange factor 4 (EPAC2) (AID 1645885); also: nearly all actives have a fitted effect of over 25% in size; also: potency is read from the fitted curve at half-maximal effect
structure (smiles),measurement,setting,value
COc1ccccc1CNC(=O)C1(C)CCN1Cc1ccc2ccccc2c1 (centres undefined),Potency,[1],inactive
same,Potency,[2],inactive
same,Potency,[3],inactive
CCOC(=O)C1Oc2ccccc2C(c2ccc(OC)cc2)=C1C(=O)OC (centres undefined),Potency,[1],inactive
same,Potency,[3],inactive
CCc1nc2c(OCc3ccc(C(F)(F)F)cc3)cccn2c1N(C)C(=O)CC(C)C,Potency,[1],inactive
same,Potency,[3],inactive
Cc1nc(C)c(-c2csc(Nc3ccc(C(=O)O)c(O)c3)n2)s1,Potency,[4],inactive
same,Potency,[5],inactive
same,Potency,[2],inactive
COc1ccc(CN(C(=O)c2ccco2)c2ccc(C)c(C)c2)cc1,Potency,[1],inactive
same,"activity change, negative = inhibition",[2],-23% [at 30.8 µM]
same,activation,[3],12.3% [at 30.8 µM]
Cc1ccc(N(Cc2ccc([N+](=O)[O-])cc2)C(=O)c2ccco2)cc1C,Potency,[1],inactive
same,Potency,[2],inactive
same,Potency,[3],inactive
CCOC(=O)c1c(CC(C)C)csc1NC(C)=O,Potency,[1],inactive
same,Potency,[3],inactive
CCOc1ccc(N(Cc2ccc(OC)cc2)C(=O)c2ccco2)cc1,Potency,[1],inactive
same,Potency,[3],inactive
COC(=O)c1ccc2nc(-c3ccc(C)cc3)c(Cc3cccc(F)c3)n2c1,Potency,[1],inactive
same,Potency,[3],inactive
COC(=O)c1ccc2nc(-c3ccc(Cl)cc3)c(Cc3ccccc3OC)n2c1,Potency,[1],inactive
same,Potency,[2],inactive
same,Potency,[3],inactive
N#C/C(=C\c1ccc(Sc2ccccc2)o1)c1nc2ccccc2[nH]1,Potency,[4],112 µM (active)
same,Potency,[5],inactive
same,Potency,[2],inactive
COC(/C(=N/O)c1ccc(Cl)cc1)c1ccccc1 (centres undefined),activation,[4],"9.01% [at 17.1 µM, percent relative to cAMP agonist control]"
same,Potency,[5],inactive
same,"activity change, negative = inhibition",[2],-2% [at 30.8 µM]
O=C1N(Cc2ccccc2Cl)c2ccccc2C1(O)c1c[nH]c2ccccc12 (centres undefined),Potency,[4],inactive
same,Potency,[5],inactive
same,Potency,[2],inactive
C/C(=N\N(Cc1ccccc1)c1ccccc1)c1ccncc1,activation,[4],"-6.71% [at 17.1 µM, percent relative to cAMP agonist control]"
same,Potency,[5],inactive
CCC(CC)C(=O)Nc1nc(-c2ccc3c(c2)CCN3C(=O)C2CC2)c(C)s1,Potency,[1],inactive
same,"activity change, negative = inhibition",[2],-24% [at 30.8 µM]
same,activation,[3],26.5% [at 30.8 µM]
COC(=O)C1=C(C)N(Cc2ccco2)C(=O)N[C@H]1c1cccc(C(F)(F)F)c1,Potency,[1],inactive
same,Potency,[3],inactive
COC(=O)c1ccc2nc(-c3ccc(Cl)cc3)c(Cc3ccsc3)n2c1,Potency,[1],inactive
same,Potency,[2],inactive
same,Potency,[3],inactive
CC1=CC(=C(C#N)c2nc3ccccc3s2)C=C(C)N1Cc1ccco1,Potency,[4],inactive
same,Potency,[5],inactive
same,Potency,[2],inactive
O=C(O)CCN1C(=O)/C(=C\c2cccc(OCC(=O)Nc3ccc(Cl)cc3)c2)SC1=S,Potency,[4],inactive
same,Potency,[5],inactive
same,Potency,[2],inactive
CC(=O)N(CCC(c1ccco1)C(C)C)Cc1ccc(OC(C)C)cc1 (centres undefined),Potency,[1],inactive
same,Potency,[3],inactive
COc1cccc(-c2coc3c(C)c4oc(=O)c(CCC(=O)O)c(C)c4cc23)c1,Potency,[1],inactive
same,Potency,[2],inactive
same,Potency,[3],inactive
O=C1Nc2ccccc2N=C(c2ccccc2)c2ccccc21,Potency,[1],inactive
same,activation,[3],39.2% [at 30.8 µM]
C/[N+]([O-])=C/c1c(OCc2ccccc2)ccc2ccccc12,Potency,[1],inactive
same,Potency,[2],inactive
same,Potency,[3],inactive
Cc1cc(=O)n(Cc2ccccc2)c2c1c(C)nn2C,Potency,[4],inactive
same,Potency,[5],inactive
same,Potency,[2],inactive
CCc1nc2c(OCc3ccc(C(F)(F)F)cc3)cccn2c1N(C)C(=O)C1CC1,Potency,[1],inactive
same,Potency,[3],inactive
CCC(C(=O)c1ccc2ncccc2c1)c1ccccc1 (centres undefined),Potency,[1],inactive
same,Potency,[2],inactive
same,Potency,[3],inactive
COC(=O)c1ccc2nc(-c3ccc(C)cc3)c(Cc3ccsc3)n2c1,Potency,[1],inactive
same,"activity change, negative = inhibition",[2],1.91% [at 30.8 µM]
same,activation,[3],9.45% [at 30.8 µM]
CCCC/C=C/[C@H](c1ccccc1)[C@H](CO)Cc1cccnc1,Potency,[1],inactive
same,Potency,[3],inactive
C/C(=N\O)C(=O)OC1CC(C)CCC1C(C)C (centres undefined),Potency,[1],inactive
same,Potency,[3],inactive
COc1ccc(CN2C(=O)c3cccnc3C2O)cc1 (centres undefined),Potency,[1],inactive
same,Potency,[2],inactive
same,Potency,[3],inactive
Cc1cc(C)c(S(=O)(=O)Nc2ccc3c(c2)CCC3)c(C)c1,Potency,[1],inactive
same,Potency,[3],inactive
O=C(COc1ccc(F)cc1Br)NCC1COc2ccccc2O1 (centres undefined),Potency,[1],inactive
same,Potency,[2],inactive
same,Potency,[3],inactive
Cc1ccccc1C1CC(=O)c2ccccc2C1C (centres undefined),Potency,[1],inactive
same,Potency,[2],inactive
same,Potency,[3],inactive
CCOC(=O)C1(C)C=C(Nc2ccc(C(N)=O)cc2)C(=O)N1c1ccccc1 (centres undefined),Potency,[4],inactive
same,Potency,[5],10.7 µM (active)
same,Potency,[2],inactive
O=C(O)COc1ccccc1/C=N/Nc1ccc(S(=O)(=O)Nc2ccc(Cl)cc2)cc1[N+](=O)[O-],activation,[4],"1.99% [at 17.1 µM, percent relative to cAMP agonist control]"
same,Potency,[5],inactive
same,"activity change, negative = inhibition",[2],-8.36% [at 30.8 µM]
same,activation,[3],17.2% [at 30.8 µM]
O=C(Nc1cc(S(=O)(=O)N2CCCCC2)ccc1O)c1ccccc1NS(=O)(=O)c1ccc(F)c(F)c1,Potency,[4],0.282 µM (active)
same,Potency,[5],inactive
same,"activity change, negative = inhibition",[2],-23% [at 30.8 µM]
Cc1c(CCC(=O)O)c(=O)oc2cc(OCc3ccccc3Br)ccc12,Potency,[4],inactive
same,Potency,[5],84.9 µM (active)
same,Potency,[2],inactive
same,Potency,[3],inactive
COc1ccc(C(=O)NCCn2cc(SCC(=O)NCCc3ccc(OC)c(OC)c3)c3ccccc32)cc1,Potency,[4],inactive
same,Potency,[5],inactive
same,Potency,[2],inactive
same,Potency,[3],inactive

# Source: PubChem BioAssay (NCATS)
